Data reported in PubChem BioAssay (EPA / NIEHS).
“And” between values parts separate entries of the source, which are not always exact repeats. Equal entries are not always repeated. More than one record can exist for a structure, and the calls need not agree. The source made the active and inactive calls. How the source made its calls: active means hit-call score of the fitted dose curve at least 0.9, where 1 is the maximum; inactive means score below 0.9.

What was measured:
[1] = read-out: Vascular cell adhesion molecule 1 (VCAM1), VCAM1 (gene 7412); assay: BSK_LPS_VCAM1: BioMAP Diversity Plus: LPS Assay for Vascular cell adhesion molecule 1 (VCAM1) Biomarker Activity (AID 2283086); details: primary human HUVEC with PBMC; actives raise or lower the signal
Summary of the method: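 VCAM-1 quantified by ELISA in an LPS-activated co-culture of human endothelial cells and peripheral blood mononuclear cells, read 24 h post-treatment. Fitted in both directions versus DMSO; parallel SRB staining flags overt cytotoxicity.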

[2] = read-out: CD38, CD38 (gene 952); assay: BSK_SAg_CD38: BioMAP Diversity Plus: SAg Assay for CD38 Biomarker Activity (AID 2283087); details: primary human HUVEC with PBMC; actives raise or lower the signal
Summary of the method: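 CD38 quantified by ELISA (fluorescence) in a superantigen-activated endothelial cell–PBMC co-culture at 24 h post-dose. Activity fitted in both directions relative to DMSO; parallel SRB and Alamar Blue cytotoxicity read-outs.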

[3] = read-out: CD40, CD40 (gene 958); assay: BSK_SAg_CD40: BioMAP Diversity Plus: SAg Assay for CD40 Biomarker Activity (AID 2283088); details: primary human HUVEC with PBMC; actives raise or lower the signal
Summary of the method: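 Compounds were dosed onto a human primary endothelial–PBMC co-culture, and after 24 h CD40 was quantified by ELISA using a fluorescence signal. Activity in either direction was fitted relative to DMSO.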

[4] = read-out: CD69, CD69 (gene 969); assay: BSK_SAg_CD69: BioMAP Diversity Plus: SAg Assay for CD69 Biomarker Activity (AID 2283089); details: primary human HUVEC with PBMC; actives raise or lower the signal;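 on AC50: cell surface CD69 protein quantified by ELISA with fluorescence detection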
Summary of the method: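 ELISA, fluorescence read-out: CD69 on human umbilical vein endothelial cell + PBMC co-culture, 24 h post-dosing. Gain or loss of signal fitted bidirectionally against DMSO baseline.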

[5] = read-out: Monocyte Chemoattractant Protein-1 (MCP1), CCL2 (gene 6347); assay: BSK_SAg_MCP1: BioMAP Diversity Plus: SAg Assay for Monocyte Chemoattractant Protein-1 (MCP1) Biomarker Activity (AID 2283090); details: primary human HUVEC with PBMC; actives raise or lower the signal
Summary of the method: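 Values derive from bidirectional fitting of ELISA-measured MCP1 against DMSO controls. Readings were taken 24 h after dosing human vascular endothelial cells co-cultured with peripheral blood mononuclear cells under superantigen stimulation.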

[6] = read-out: E-selectin (Homo sapiens) (UniProt P16581); assay: BSK_SAg_Eselectin: BioMAP Diversity Plus: SAg Assay for Eselectin Biomarker Activity (AID 2283091); details: primary human HUVEC with PBMC; actives raise or lower the signal
Summary of the method: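 Co-culture: HUVEC + PBMC. Dose compound; 24 h. ELISA for E-selectin. Bidirectional fit vs DMSO.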

[7] = read-out: Monokine induced gamma interferon (MIG), CXCL9 (gene 4283); assay: BSK_SAg_MIG: BioMAP Diversity Plus: SAg Assay for Monokine induced gamma interferon (MIG) Biomarker Activity (AID 2283092); details: primary human HUVEC with PBMC; actives raise or lower the signal
Summary of the method: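 ELISA readout of MIG/CXCL9; primary human umbilical vein endothelial cells co-cultured with peripheral blood mononuclear cells; 24 h post-dose; gain/loss fit vs DMSO baseline.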

[8] = BSK_SAg_PBMCCytotoxicity: PBMC Cytotoxicity Assessment in the BioMAP Diversity Plus: SAg Assay (AID 2283093); details: primary human HUVEC with PBMC;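 further: PBMC viability measured as Alamar Blue reduction fluorescence at 546/580 nm; fitted both ways against DMSO so a hit may be loss or gain of signal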;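 on AC50: PBMC superantigen activated with SEB plus TSST-1 one hour after compound addition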
Summary of the method: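 Alamar Blue reduction (6 h, ex/em 546/580 nm) read after 90 h culture of PBMC pre-dosed 1 h then stimulated with SEB plus TSST-1, 20 ng/mL each. Gain or loss of signal fitted relative to DMSO.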

[9] = read-out: Interleukin-8 (IL8), CXCL8 (gene 3576); assay: BSK_SAg_IL8: BioMAP Diversity Plus: SAg Assay for Interleukin-8 (IL8) Biomarker Activity (AID 2283094); details: primary human HUVEC with PBMC; actives raise or lower the signal
Summary of the method: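 ELISA readout of IL-8 from a superantigen-activated endothelial/PBMC primary human co-culture, taken 24 h post-dosing and fitted in both directions against DMSO; parallel SRB total-protein staining flags overt cytotoxicity.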

[10] = BSK_SAg_SRB: Viability Assessment in the BioMAP Diversity Plus: SAg Assay (AID 2283096); details: primary human HUVEC with PBMC;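 further: cells read one day after compound addition; hits may be either gain or loss of signal compared with DMSO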
Summary of the method: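 SRB absorbance at 560 nm served as the viability read-out. Cells (HUVEC plus peripheral blood mononuclear cells) were TCA-fixed and stained 24 h post-dosing; activity fitted in both directions against DMSO controls.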

Measured: AC50

Chain of E-selectin (Homo sapiens) (P16581 whole entry, looked up): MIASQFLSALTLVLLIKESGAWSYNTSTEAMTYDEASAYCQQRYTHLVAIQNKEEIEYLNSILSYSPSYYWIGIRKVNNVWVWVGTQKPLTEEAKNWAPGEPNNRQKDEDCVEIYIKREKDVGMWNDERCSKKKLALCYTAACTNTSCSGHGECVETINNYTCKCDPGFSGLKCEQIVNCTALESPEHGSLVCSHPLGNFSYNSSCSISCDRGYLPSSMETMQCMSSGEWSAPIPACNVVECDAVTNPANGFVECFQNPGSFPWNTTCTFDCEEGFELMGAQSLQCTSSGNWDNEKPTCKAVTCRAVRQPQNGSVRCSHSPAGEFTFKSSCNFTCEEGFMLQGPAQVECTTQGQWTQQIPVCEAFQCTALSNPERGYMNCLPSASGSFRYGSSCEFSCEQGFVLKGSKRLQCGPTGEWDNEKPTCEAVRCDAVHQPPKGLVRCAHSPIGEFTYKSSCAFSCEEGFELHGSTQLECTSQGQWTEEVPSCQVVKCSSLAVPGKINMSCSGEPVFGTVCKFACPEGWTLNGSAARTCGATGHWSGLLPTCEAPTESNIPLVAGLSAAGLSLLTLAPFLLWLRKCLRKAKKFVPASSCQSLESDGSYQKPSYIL

CC1OC1C1CCC2(C)OC2C1 (stereo not given)
inactive: all assays above

CCOc1nc(F)cc2nc(S(=O)(=O)Nc3c(Cl)cccc3C(=O)OC)nn12
inactive: all assays above

C=CCOc1c(Br)cc(Br)cc1Br
inactive: all assays above

C=CC=CC=CCCCCC
inactive: all assays above

c1ccc2c(c1)ccc1cc3c(ccc4ccccc43)cc12
inactive: all assays above

CN1C(=O)N(C)C(O)C1O (stereo not given)
inactive: all assays above

CC(C)C(=O)C(C)C
inactive: all assays above

CCCCC/C=C\C/C=C\CCCCCCCC(=O)OC
active: [1] 30 µM | [2] 28.4 µM | [3] 20 µM | [6] 30.9 µM | [7] 31.4 µM | [8] 23.2 µM | [9] 27.8 µM
inactive: [5] | [10]

CCCCNc1ccc(NCCCC)c2c1C(=O)c1ccccc1C2=O
inactive: all assays above

c1ccc2c(c1)ccc1ncccc12
active: [1] 2.69 µM | [2] 29.7 µM | [3] 20 µM | [10] 28.1 µM
inactive: all other assays above

C#CC1(O)CC[C@H]2[C@@H]3CCC4=CCCC[C@@H]4[C@H]3CC[C@@]21C (stereo not given in full)
active: [1] 29.9 µM | [2] 35.1 µM | [3] 30.2 µM | [4] 29.7 µM | [5] 31.8 µM | [6] 35.9 µM | [7] 31.8 µM | [8] 20 µM | [9] 20 µM | [10] 28 µM

CCCCCCCCc1ccc(Nc2ccc(CCCCCCCC)cc2)cc1
active: [6] 0.0731 µM
inactive: all other assays above

O=C(c1ccc(O)cc1)c1ccc(O)cc1O
active: [2] 20 µM
inactive: [1] | [2] | [3] | [4] | [5] | [6] | [7] | [8] | [9] | [10]

CCCCCCCCCCCCCCCC[N+](C)(C)CC
active: [1] 3.79 µM | [2] 9.51 µM | [3] 10.2 µM | [4] 1.78 µM | [5] 2.24 µM | [6] 2.77 µM | [7] 3.51 µM | [8] 1.94 µM | [9] 9.75 µM | [10] 1.69 µM

O=C(Cl)c1cc(C(=O)Cl)cc(C(=O)Cl)c1
active: [1] 27.8 µM | [2] 28.9 µM | [3] 30.3 µM | [4] 31.9 µM | [5] 29.1 µM | [6] 36.6 µM | [7] 34.2 µM | [8] 12.6 µM | [9] 20 µM | [10] 30.7 µM

O=C(Nc1ccccc1SSc1ccccc1NC(=O)c1ccccc1)c1ccccc1
inactive: [5] | [6] | [7] | [10]
active: [1] 9.83 µM | [2] 5.21 µM | [3] 8.91 µM | [4] 2.01 µM | [8] 2.78 µM | [9] 6.04 µM

c1ccc(-c2ccccn2)nc1
inactive: all assays above

CCO[Si](CCCN=C=O)(OCC)OCC
inactive: all assays above

CCO[Si](C)(OCC)OCC
inactive: all assays above

O=c1c2ccccc2oc2ccccc12
inactive: all assays above

C=CC(=O)OCC(Br)CBr (stereo not given)
active: [1] 10.9 µM | [2] 15.3 µM | [3] 11.7 µM | [4] 10.2 µM | [5] 24.8 µM | [6] 8.13 µM | [7] 20 µM | [8] 6.05 µM | [9] 6.6 µM | [10] 34.1 µM

S=C(NC1CCCCC1)NC1CCCCC1
inactive: all assays above

O=Nc1ccc(O)cc1
inactive: all assays above

COCc1c(C(C)C)nc(C(C)C)c(/C=C/[C@@H](O)C[C@@H](O)CC(=O)O)c1-c1ccc(F)cc1
active: [3] 0.126 µM | [4] 0.0293 µM | [6] 0.0215 µM | [9] 0.00783 µM | [10] 0.0355 µM
inactive: [1] | [5] | [7] | [8]

C/C=C\C/C=C/CCCCCCCCOC(C)=O
inactive: [5] | [7] | [9] | [10]
active: [1] 26.2 µM | [2] 32.1 µM | [3] 20 µM | [4] 20 µM | [6] 29.5 µM | [8] 24.3 µM

CCOC(=O)c1ccccc1C(=C1C=C(Br)C(=O)C(Br)=C1)c1cc(Br)c(O)c(Br)c1
active: [1] 20.2 µM and 19.9 µM | [2] 20.4 µM and 18.8 µM | [3] 19.4 µM and 19.1 µM | [4] 15.1 µM and 15.6 µM | [5] 20.7 µM and 21 µM | [6] 20.1 µM and 18.8 µM | [7] 22.2 µM and 23 µM | [9] 19 µM and 18 µM | [10] 21.1 µM and 18.9 µM
inactive: [8]

Nc1ccc(N)c(Cl)c1
active: [1] 5.43 µM and 5.78 µM | [2] 15.9 µM | [3] 26.4 µM and 21.7 µM | [4] 22.9 µM and 18.4 µM | [5] 30.8 µM and 31.3 µM | [6] 19.4 µM and 22.2 µM | [7] 30.4 µM and 31.3 µM | [8] 16.4 µM and 15.4 µM | [9] 30.8 µM | [10] 27.7 µM
inactive: [9]

N#[N+]c1ccc2c(S(=O)(=O)[O-])cccc2c1O
inactive: all assays above

CCCCC(CC)COCC1CO1 (stereo not given)
inactive: all assays above

CC(C)(c1cc(Br)c(OCCO)c(Br)c1)c1cc(Br)c(OCCO)c(Br)c1
active: [1] 16.2 µM | [2] 5.1 µM | [3] 13.3 µM | [4] 2.31 µM | [6] 1.44 µM
inactive: [5] | [7] | [8] | [9] | [10]

O=C1CCCN1CCO
inactive: all assays above

C=CCOCC(O)CCl (stereo not given)
inactive: all assays above

COc1ccc2nc(N)sc2c1
inactive: all assays above

CO[Si](OC)(OC)c1ccccc1
inactive: all assays above

CCCCC(CC)COC(=O)c1ccccc1O (stereo not given)
active: [1] 10 µM | [8] 18.4 µM
inactive: all other assays above

C=C[Si](OC(C)=O)(OC(C)=O)OC(C)=O
inactive: all assays above
